Compounds with a hit are over-represented: about 3.5% of the library has one in this group of screens.
3CLpro inhibitor: SARS-CoV 3CLpro protease inhibitors, primary screen, biochemical, quenched FRET | 290,000 compounds, 0.14% hits | recombinant SARS-CoV 3CLpro, quenched FRET peptide cleavage | Replicase polyprotein 1ab (Severe acute respiratory syndrome coronavirus), P0C6X7 | inhibition, % at 6 µM; in the data active = inhibition above about 12%
Anthrax LF inh2: Bacillus anthracis LF protease inhibitors, primary screen, biochemical, multiplex microsphere, MLPCN library | multiplex microsphere protease cleavage assay | AID 588501, 2011 | Lethal factor (Bacillus anthracis), P15917 | inhibition, % at 10 µM | 360,000 compounds, 0.12% hits; also: plate controls were buffer without enzyme for full effect and enzyme alone for no effect
Target sequence (P15917 whole entry, looked up): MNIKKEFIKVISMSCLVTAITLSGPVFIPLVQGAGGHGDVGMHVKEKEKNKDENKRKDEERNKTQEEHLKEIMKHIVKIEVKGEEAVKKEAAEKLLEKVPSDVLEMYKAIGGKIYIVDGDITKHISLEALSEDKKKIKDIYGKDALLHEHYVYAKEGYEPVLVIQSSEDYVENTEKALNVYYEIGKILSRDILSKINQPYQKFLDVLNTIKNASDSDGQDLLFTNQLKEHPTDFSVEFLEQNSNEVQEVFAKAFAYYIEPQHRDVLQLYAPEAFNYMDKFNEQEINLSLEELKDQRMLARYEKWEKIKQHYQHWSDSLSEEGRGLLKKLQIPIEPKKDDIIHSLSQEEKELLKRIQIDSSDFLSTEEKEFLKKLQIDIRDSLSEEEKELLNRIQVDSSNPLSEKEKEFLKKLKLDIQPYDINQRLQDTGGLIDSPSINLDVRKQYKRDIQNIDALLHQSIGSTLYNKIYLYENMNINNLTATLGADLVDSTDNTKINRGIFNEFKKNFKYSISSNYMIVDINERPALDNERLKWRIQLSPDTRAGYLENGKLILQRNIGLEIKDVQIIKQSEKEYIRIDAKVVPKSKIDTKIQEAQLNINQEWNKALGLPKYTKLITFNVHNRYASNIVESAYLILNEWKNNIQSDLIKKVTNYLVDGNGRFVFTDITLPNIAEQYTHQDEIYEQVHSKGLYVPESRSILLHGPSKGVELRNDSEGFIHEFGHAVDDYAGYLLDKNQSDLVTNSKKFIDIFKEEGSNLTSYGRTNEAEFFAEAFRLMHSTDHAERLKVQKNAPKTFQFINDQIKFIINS
BoNT-A LC inh2: BoNT/A light chain protease inhibitors, primary screen, biochemical, flow cytometry, MLPCN library; 360,000 compounds, 0.17% hits; multiplex microsphere protease substrate cleavage; inhibition, % at 10 µM; also: plate controls were buffer without enzyme for full effect and enzyme alone for no effect
Autofluor counter: compound fluorescence in toxin protease inhibitor counterscreen; compound autofluorescence counterscreen, microsphere flow cytometry; active compounds read high; 360,000 compounds, 3.1% hits; fluorescence intensity (no concentration beside the values); in the data active = fluorescence intensity above about 16000; inconclusive = no clear call, values can overlap the other calls
BoNT F protease: BoNT/F light chain protease inhibitors, primary screen, biochemical, flow cytometry, MLPCN library. inhibition, % at 10 µM. Multiplex microsphere protease cleavage assay. 360,000 compounds, 0.22% hits. AID 588497, 2011; in the data active = inhibition above about 35%, passing the limit was not always enough; inconclusive = no clear call, values can overlap the other calls; also: plate controls were buffer without enzyme for full effect and enzyme alone for no effect
Numbers without * were called inactive. Rule as the data show it, unless noted: active = inhibition above about 30%; inconclusive = no clear call, values can overlap the other calls; inactive = below that.

`CC1(C)Cc2nc3sc4c(=O)n(CC(=O)NCc5ccccc5)cnc4c3cc2CO1` gave 3CLpro inhibitor 6, Anthrax LF inh2 0, BoNT-A LC inh2 -1, Autofluor counter 16709* and BoNT F protease -3.
`COc1ccc(-n2ccc(=O)c(C(=O)Nc3ccc(S(=O)(=O)Nc4nccs4)cc3)n2)cc1` gave 3CLpro inhibitor -6, Anthrax LF inh2 0, BoNT-A LC inh2 0, Autofluor counter 5568 and BoNT F protease -4.
Screening N=C1N(/N=C/c2ccccc2)C(=Nc2ccccc2)C(=S)N1c1ccccc1 returned 3CLpro inhibitor 3, Anthrax LF inh2 14, BoNT-A LC inh2 13, Autofluor counter 18941* and BoNT F protease -2.
Screening NC1=NC(=O)/C(=C/C=C/c2cccs2)S1 returned Anthrax LF inh2 -7, BoNT-A LC inh2 -1, Autofluor counter 5717 and BoNT F protease -3.
Screening COc1cccc(C(=O)Oc2ccc(/C=N/NC(=O)c3ccncc3)cc2OC)c1 returned 3CLpro inhibitor 1, Anthrax LF inh2 1, BoNT-A LC inh2 -1, Autofluor counter 3765 and BoNT F protease 0.
Screening COC(=O)c1ccc(OC(=O)C2CC(=O)N(c3cccc(C)c3)C2)cc1 (centres undefined) returned 3CLpro inhibitor -2, Anthrax LF inh2 -3, BoNT-A LC inh2 inconclusive, Autofluor counter 16757* and BoNT F protease -3.
Screening CC1(C)N=C(c2ccc(Cl)cc2Cl)C(=O)N1 returned 3CLpro inhibitor -4, Anthrax LF inh2 2, BoNT-A LC inh2 3, Autofluor counter 22553* and BoNT F protease 2.
Screening COc1ccccc1-c1nc(C#N)c(N2CCN(c3cccc(Cl)c3)CC2)o1 returned 3CLpro inhibitor 1, Anthrax LF inh2 -6, BoNT-A LC inh2 -5, Autofluor counter 25154* and BoNT F protease -7.
COCCCNC(=O)c1c(NC(=O)c2ccco2)n(Cc2ccccc2)c2nc3ccccc3nc12 was read as 3CLpro inhibitor 2, Anthrax LF inh2 12, BoNT-A LC inh2 20, Autofluor counter 2513 and BoNT F protease 10.
For CCC(C)(C(=O)NC1CCCCC1)N(Cc1ccco1)C(=O)c1cnccn1 (centres undefined) the results were 3CLpro inhibitor -3, Anthrax LF inh2 -5, BoNT-A LC inh2 0, Autofluor counter 16804* and BoNT F protease -2.
Nc1c(C(=O)N2CCOCC2)sc(=S)n1-c1ccccc1 was read as 3CLpro inhibitor -5, Anthrax LF inh2 1, BoNT-A LC inh2 -5, Autofluor counter 21197* and BoNT F protease -4.
For COc1cc2c(c(OC)c1OC)-c1ccc(SC)c(=O)cc1C(NC=O)CC2 (centres undefined) the results were Anthrax LF inh2 4, BoNT-A LC inh2 -1, Autofluor counter 3872 and BoNT F protease -3.
`CC(C)CN(C(=O)COC(=O)Cc1ccc(Cl)cc1)c1c(N)n(Cc2ccccc2)c(=O)[nH]c1=O` gave Anthrax LF inh2 -3, BoNT-A LC inh2 -2, Autofluor counter 6163 and BoNT F protease 3.
Screening O=C(Cc1cccc(C(F)(F)F)c1)Nc1ccc(S(=O)(=O)N2CCCC2)cc1 returned Anthrax LF inh2 1, BoNT-A LC inh2 -3, Autofluor counter 5746 and BoNT F protease -8.
`CCOC(=O)c1c(N)nn(C(=O)C(C)C)c1-c1ccc(OC)cc1` gave 3CLpro inhibitor 4, Anthrax LF inh2 -2, BoNT-A LC inh2 0, Autofluor counter 16326* and BoNT F protease 1.
For Cn1c(=O)c2c(nc(N3CCc4ccccc4C3)n2Cc2ccc(Br)cc2)n(C)c1=O the results were 3CLpro inhibitor 3, Anthrax LF inh2 -2, BoNT-A LC inh2 0, Autofluor counter 5198 and BoNT F protease 5.
For COc1ccc(NC(=S)N2CCN(S(=O)(=O)c3ccc(C)cc3)CC2)cc1 the results were 3CLpro inhibitor 7, Anthrax LF inh2 -1, BoNT-A LC inh2 2, Autofluor counter 5695 and BoNT F protease 0.
Screening Cc1c(Cl)cccc1NC(=O)CSc1nnnn1C returned Anthrax LF inh2 -7, BoNT-A LC inh2 -2, Autofluor counter 5426 and BoNT F protease -18.
Screening O=c1cc2c(c(-c3ccccc3)n1Cc1ccccc1)[C@H](CCO)NC2 returned Anthrax LF inh2 1, BoNT-A LC inh2 1, Autofluor counter 3648 and BoNT F protease -6.

Compound activity from PubChem BioAssay.
